This is a sample that favours compounds with a hit; in the whole collection about 9.3% have one here.
Rab9 prom act: activates the Rab9 promoter; Potency, µM (highest dose often 9.22 µM), for inactives: at the highest dose activation, negative = inhibition, actives largely listed as activators; Huh7 Rab9 promoter-luciferase reporter, luminescence, 24 h; AID 485297; hit rate 2.8% among 320,000; further: % of control where 0% means no effect; nearly all actives have a fitted effect of over 60% in size
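Cell-based reporter: Huh7 stable for Rab9 promoter-driven luciferase, plated in reduced-serum medium with 10% FBS at 1500 cells/well, compound-treated 24 h at 37 °C, luminescence read after 10 min reagent.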
NPC1 promoter act: activators of NPC1 promoter; AID 485313; hit rate 2.4% among 320,000; Potency, µM (titrated, usually from 9.22 µM), for the others: at the top dose activation, usual class: activators; Huh7 NPC1 promoter luciferase reporter, 24 h; further: % of control where 0% means no effect; nearly all actives have a fitted effect of over 60% in size
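Stably transfected Huh7 (NPC1 promoter→luciferase), 1500 cells/well in Opti-MEM + 10% FBS, 2 h settle, then compound 24 h at 37 °C. Luminescence after 10 min with Amplite reagent.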
ELG1 genotox: inducers of genotoxicity in HEK293T ELG1-luciferase cells. HEK293T ELG1-luciferase reporter, luminescence, 16 h. Potency, µM (top dose mostly 46 µM), for the others: at the top dose activity change, positive = activation, most hits filed as activators. AID 504466. hit rate 1.3% among 330,000; further: % of control where 0% means no effect; nearly all actives have a fitted effect of over 60% in size
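Genotoxicity was scored as increased ELG1-luciferase reporter signal, measured by ONE-Glo luminescence (30 min, room temperature). Compound or vehicle exposure of the HEK293T reporter cells lasted 16 hr at 37°C.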
ELG1 DNA repair: ELG1-dependent DNA repair inhibition; Potency, µM (titrated, usually from 46.1 µM), for inactives: top-dose activity change, negative = inhibition, hits mostly inhibitors; HEK293T ELG1-luciferase reporter, luminescence, 16 h; DNA damage induced by 5-fluorouridine; hit rate 2.3% among 330,000; further: on the % scale 0 is the no-effect control and ±100 the full control effect; nearly all actives have a fitted effect of over 55% in size
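Luminescence from the luciferase reporter, measured 30 min after ONE-Glo reagent at room temperature, was the read-out. Beforehand, 2,000 cells per well were exposed for 16 hr at 37 °C to 5-fluorouridine together with compound or vehicle.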
SMN2 splice enh: enhancers of SMN2 splice variant expression. HEK293 SMN2-luciferase splicing reporter, luminescence, 30-36 h. Potency, µM (highest dose often 46.1 µM), for inactives: top-dose activity change, positive = activation, usual class: activators. hit rate 2.8% among 210,000. AID 1458; further: % of control where 0% means no effect; nearly all actives have a fitted effect of over 55% in size
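qHTS luciferase splicing reporter: luminescence rises when SMN2 exon 7 is included in transfected HEK293 cells. Compound exposure lasted 30-36 h at 37C, with 4.5 mM final sodium butyrate as control, followed by a ONE-Glo read.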
FLuc counter: inhibits or activates purified firefly luciferase, miR-21 counter-screen | P08659 | purified FLuc, Km substrates, luminescence inhibition | Potency, µM (top dose mostly 57.5 µM), for inactives: top-dose activity change, negative = inhibition, hits mostly inhibitors | hit rate 6.9% among 360,000;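 further: plate controls were vehicle for no effect and reference inhibitor for full effect; nearly all actives have a fitted effect of over 55% in size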
Target sequence (P08659 whole entry, looked up): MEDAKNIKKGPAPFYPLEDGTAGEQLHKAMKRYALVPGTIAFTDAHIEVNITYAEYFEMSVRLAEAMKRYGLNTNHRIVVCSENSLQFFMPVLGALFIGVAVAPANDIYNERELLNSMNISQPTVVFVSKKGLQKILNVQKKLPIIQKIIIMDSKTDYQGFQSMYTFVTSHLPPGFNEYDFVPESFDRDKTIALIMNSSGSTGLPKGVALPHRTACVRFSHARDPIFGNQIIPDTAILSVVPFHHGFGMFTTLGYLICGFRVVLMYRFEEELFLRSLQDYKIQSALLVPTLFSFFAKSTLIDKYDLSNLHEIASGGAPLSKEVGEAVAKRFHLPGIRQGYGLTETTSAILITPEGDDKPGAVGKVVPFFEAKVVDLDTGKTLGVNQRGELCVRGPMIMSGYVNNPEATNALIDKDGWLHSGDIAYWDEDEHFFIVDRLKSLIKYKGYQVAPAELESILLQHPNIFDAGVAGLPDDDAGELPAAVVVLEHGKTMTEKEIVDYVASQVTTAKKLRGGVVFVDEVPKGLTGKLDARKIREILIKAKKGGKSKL
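Biochemical qHTS of compounds, final roughly 60 µM downward over six points, against 10 nM purified firefly luciferase using Km concentrations of substrates (10 uM D-luciferin, 10 uM ATP) in Tris acetate pH 7.5 buffer; luminescence output.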
The depositor's hits bear a star; u = inconclusive; x = no result given; [ ] = dose if it differs, or a comment. The call rests on the fitted dose curve; in most records, active means well fitted curve in the direction sought with a large enough effect; inconclusive means small, poorly fitted or top-dose-only effect, or another doubt; inactive means no such curve, though single readings can be large; an effect the other way counts as inactive or inconclusive. Potency means the concentration at half of the fitted maximal effect.

SMILES	Rab9 prom act	NPC1 promoter act	ELG1 genotox	ELG1 DNA repair	SMN2 splice enh	FLuc counter
Cn1c(SCC(=O)Nc2ccc(N3CCOCC3)cc2)nnc1-c1ccccc1	4.2%	1.6%	7.6%	u	41.0%	16.9µM*
CC(=O)c1ccc(OCC(=O)NC2CCCN(Cc3ccccc3F)C2)cc1 (configuration not stated)	-2.9%	-4.6%	1.0%	15.2%	x	-1.3%
CN(C)c1ccc(C(=O)NNC(=O)Nc2ccccc2)cc1	24.3%	16.6%	5.3%	u	-6.0%	-0.9%
O=C(/C=C/c1ccc(Cl)cc1Cl)NC(=S)Nc1ccccn1	0.891µM*	1.12µM*	u	u	4.0%	u
Oc1cccc(-c2nc3ccc4ccccc4c3c3c2CCC3)c1	u	u	18.1%	u	u	6.01µM*
COc1ccc(N2C(=O)c3ccccc3NC2(C)C)cc1	u	u	-1.6%	u	8.91µM*	-2.5%
COc1ccc(NC(=O)NN2CCN(C)CC2)cc1	8.6%	-2.3%	5.2%	-3.3%	x	1.0%
COc1ccc(S(=O)(=O)N2CCOC2CNC(=O)C(=O)NCCN2CCOCC2)cc1OC (configuration not stated)	2.9%	-1.9%	6.6%	0.9%	x	2.4%
COc1cc2ccccc2cc1C(=O)Nc1ccc(C)cc1	3.4%	17.5%	u	u	x	3.01µM*
c1cncc(-c2noc(-c3ccco3)n2)c1	3.98µM*	3.16µM*	u	u	-1.0%	u
Clc1c(CSc2nc3ccccc3o2)nc2sccn12	2µM*	1.58µM*	5.8µM*	u	10µM*	9.53µM*
O=C(CS(=O)(=O)c1ccccc1)Nc1ccccn1	-4.6%	-2.8%	2.1%	0.6%	4.8%	0.6%
C/C(=N\NC(=O)c1cc(-c2cccc(OC(C)C)c2)nc2ccccc12)c1cccnc1	u	24.1%	3.3%	-11.0%	x	0.601µM*
COc1ccc(NC(=O)c2cc(-c3ccccc3Cl)on2)cc1	u	u	20.6%	u	x	8.49µM*
CN(C)CCOC(=O)c1ccc2c(c1)S(=O)(=O)c1ccccc1C2=O	-0.9%	6.9%	1.0%	7.8%	x	1.6%
CCOCC(=O)Nc1ccc2c(c1)N(S(=O)(=O)c1cccs1)CCC2	-2.7%	-0.5%	0.6%	-1.8%	x	3.3%
CCOc1ccc(-c2nc(CSCC(=O)NCc3ccc(C)cc3)c(C)o2)cc1	x	x	x	x	x	-13.4%
O=C(Nc1nccs1)c1ccc2c(=O)n3c(nc2c1)CCCCC3	3.16µM*	2.82µM*	14.5%	u	x	10.7µM*
O=C(ONc1ccc(N=NC(=O)c2ccccc2O)cc1)c1ccccc1	3.98µM*	u	10.3µM*	u	x	8.49µM*
CCOC(=O)C1(Cc2ccccc2)CCCN(C(=O)c2cnn(CC)c2)C1 (configuration not stated)	3.98µM*	u	u	u	x	15.1µM*
Cc1c(C(=O)NCc2ccccc2Cl)sc2nc(-c3ccc(F)cc3)cn12	x	x	x	x	x	0.5%
CC(=O)c1sc(NC(=O)c2c(F)cccc2F)nc1C	-6.4%	-0.6%	7.7%	6.8%	11.1%	-14.4%
NNC(=O)c1ccc(OCc2nc3ccccc3[nH]2)cc1	x	x	x	x	-15.3%[9.22 µM]	x
COCCn1c(Cc2ccccc2)nnc1SCC(=O)NC1CC1	4.4%	-0.4%	1.5%	28.2%	x	0.9%
CSc1ccccc1C(=O)Nc1ccc2c(c1)CCC2	1.9%[1.84 µM]	u	u	u	x	15.1µM*
SMILES	Rab9 prom act	NPC1 promoter act	ELG1 genotox	ELG1 DNA repair	SMN2 splice enh	FLuc counter
O=C(CSc1nnc(NC(=O)c2ccco2)s1)Nc1ccc2c(c1)OCCO2	0.4%	8.9%	13.0%	0.0%	6.0%	13.5µM*
CCN(CC)S(=O)(=O)c1cccc(NC(=O)COC(=O)/C=C/c2cccs2)c1	1.0%	1.3%	-3.2%	9.5%	x	-6.2%
Cc1ccc(NC(=O)c2cc(-c3cccs3)on2)cc1	-1.5%	-1.6%	11.2µM*	u	27.0%	2.39µM*
C(=N\Nc1ccccn1)/c1cccnc1	20.3%	18.2%	6.7%	42.1%	x	u
CN(C(=O)c1ccc(S(=O)(=O)N(C)C)cc1)c1ccc2ccccc2c1	2.3%	1.1%	-0.6%	12.8%	x	-0.2%
COC(=O)c1ccc(/C=C2/SC(=S)N(CCCC(=O)Nc3ccccn3)C2=O)cc1	-10.2%	-10.6%	1.0%	u	-9.4%	u
Cc1ccc(Cl)cc1NC(=O)CCCn1c(=O)c2cccn2c2cccnc21	x	x	x	x	x	-1.8%
Cc1ccc(NC(=O)CCCn2nc(C)c3sc4ccccc4c3c2=O)c(Cl)c1	x	x	x	x	x	6.01µM*
CCc1ccc(S(=O)(=O)c2nnn3c2nc(N2CCN(c4ccccc4)CC2)c2cc(Cl)ccc23)cc1	x	x	x	x	-5.5%	4.4%
COc1ccccc1OCCn1cc(/C=N/NC(=O)c2ccncc2)c2ccccc21	1.5%	0.0%	-2.2%	-26.9%	x	u
CC(C)N(CC(N)=O)c1ccc(S(=O)(=O)N2CCCC2)cn1	0.0%	-1.3%	2.9%	-0.2%	x	5.1%
CCCc1ccc(OCc2ccc(C(=O)N/N=C/c3cccnc3)o2)cc1	0.447µM*	0.398µM*	0.82µM*	u	x	u
O=C1/C(=C/c2ccc(Br)cc2)Oc2cc(O)ccc21	u	23.2%	3.6%	u	x	3.79µM*
O=C(COc1ccc(Cl)cc1)NNC(=O)c1ccc2c(=O)n3c(nc2c1)CCC3	1.8%	0.9%	-0.3%	-14.6%	x	-0.6%
O=C(Nc1ccccc1)Nc1ccccc1C(=O)NCC1CC1	-2.9%	-0.9%	-0.9%	-6.8%	x	15.1µM*
CC(=O)Nc1cccc(-c2csc(Nc3ccc(C)cn3)n2)c1	0.891µM*	1µM*	1.84µM*	u	2.24µM*	0.426µM*
CS(=O)(=O)Nc1cccc(C2=NN(C(=O)c3ccccc3)C(c3cccs3)C2)c1 (configuration not stated)	-0.7%	1.4%	-12.0%	u	x	-1.4%
CCn1cc(C(=O)NCc2ccc(C)cc2)c(=O)c2cc(S(=O)(=O)N3CCC(C)CC3)ccc21	x	x	x	x	x	-2.8%

Bioassay records from PubChem BioAssay.
